Experimental data from the supplement of paper PMC8728848.
This excerpt belongs to a sample that is enriched for the strongest signals.

Experiments:
Experiment in all cases: glycan array binding signal (z-score within array); higher = stronger binding
Conditions in all cases: glycan notation: IUPAC condensed, linker removed
[1] = target: Fuc(a1-2)Gal(b1-3)GlcNAc(b1-3)Gal(b1-4)Glc
Procedure, shortened: (§1)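 Negative Z-scores can be read as non-binding. The Z-score is calculated within each array and then averaged across arrays of one protein sequence at different concentrations or buffers and across linkers. Arrays, 3228 in all, were curated from the Consortium for Functional Glycomics database and kept only where the protein sequence was available.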

[2] = target: Fuc(a1-2)Gal(b1-3)GlcNAc(b1-3)[Gal(b1-4)GlcNAc(b1-6)]Gal(b1-4)Glc
Procedure, shortened: as §1

[3] = target: Fuc(a1-2)Gal(b1-3)[Fuc(a1-4)]GlcNAc(b1-2)Man(a1-3)[Fuc(a1-2)Gal(b1-3)[Fuc(a1-4)]GlcNAc(b1-2)Man(a1-3)]Man(b1-4)GlcNAc(b1-4)GlcNAc
Procedure, shortened: as §1

[4] = target: Fuc(a1-2)Gal(b1-4)GlcNAc(b1-3)Gal(b1-4)GlcNAc
Procedure, shortened: as §1

[5] = target: Fuc(a1-2)Gal(b1-4)[Fuc(a1-3)]GlcNAc(b1-3)GalNAc
Procedure, shortened: as §1

Fuc(a1-2)Gal6S(b1-4)Glc = target: Fuc(a1-2)Gal6S(b1-4)Glc
Procedure, shortened: as §1

[6] = target: Fuc(a1-2)Gal6S(b1-4)Glc6S
Procedure, shortened: as §1

[7] = target: Fuc(a1-2)[Gal(a1-3)]Gal(b1-3)GlcNAc
Procedure, shortened: as §1

[8] = target: Fuc(a1-2)[GalNAc(a1-3)]Gal(b1-4)[Fuc(a1-3)]GlcNAc(b1-3)GalNAc
Procedure, shortened: as §1

[9] = target: Fuc(a1-3)[GalNAc(b1-4)]GlcNAc
Procedure, shortened: as §1

Gal(b1-3)Gal(b1-4)GlcNAc = target: Gal(b1-3)Gal(b1-4)GlcNAc
Procedure, shortened: as §1

[10] = target: Gal(b1-3)Gal(b1-4)GlcNAc(b1-2)Man(a1-3)[Gal(b1-3)Gal(b1-4)GlcNAc(b1-2)Man(a1-6)]Man(b1-4)GlcNAc(b1-4)GlcNAc
Procedure, shortened: as §1

[11] = target: Gal(b1-3)GlcNAc(a1-6)Gal(b1-4)GlcNAc
Procedure, shortened: as §1

[12] = target: Gal(b1-3)GlcNAc(b1-3)Gal(b1-4)GlcNAc(b1-2)[Gal(b1-3)GlcNAc(b1-3)Gal(b1-4)GlcNAc(b1-6)]Man(a1-6)[Gal(b1-3)GlcNAc(b1-3)Gal(b1-4)GlcNAc(b1-2)Man(a1-3)]Man(b1-4)GlcNAc(b1-4)[Fuc(a1-6)]GlcNAc
Procedure, shortened: as §1

[13] = target: Gal(b1-3)GlcNAc(b1-3)Gal(b1-4)GlcNAc(b1-3)Gal(b1-4)GlcNAc(b1-2)[Gal(b1-3)GlcNAc(b1-3)Gal(b1-4)GlcNAc(b1-3)Gal(b1-4)GlcNAc(b1-6)]Man(a1-6)[Gal(b1-3)GlcNAc(b1-3)Gal(b1-4)GlcNAc(b1-3)Gal(b1-4)GlcNAc(b1-2)Man(a1-3)]Man(b1-4)GlcNAc(b1-4)[Fuc(a1-6)]GlcNAc
Procedure, shortened: as §1

[14] = target: Gal(b1-3)GlcNAc(b1-6)GalNAc
Procedure, shortened: as §1

[15] = target: Gal(b1-3)[GlcNAc(b1-6)]GalNAc
Procedure, shortened: as §1

[16] = target: Gal(b1-3)[Neu5Ac(a2-6)]GalNAc
Procedure, shortened: as §1

[17] = target: Gal(b1-3)[Neu5Ac(b2-6)]GalNAc
Procedure, shortened: as §1

[18] = target: Gal(b1-4)GlcNAc(b1-2)[Gal(b1-4)GlcNAc(b1-4)]Man(a1-3)[Gal(b1-4)GlcNAc(b1-2)[Gal(b1-4)GlcNAc(b1-6)]Man(a1-6)]Man(b1-4)GlcNAc(b1-4)GlcNAc
Procedure, shortened: as §1

[19] = target: Gal(b1-4)GlcNAc(b1-2)[Gal(b1-4)GlcNAc(b1-4)]Man(a1-3)[GlcNAc(b1-4)][Gal(b1-4)GlcNAc(b1-2)Man(a1-6)]Man(b1-4)GlcNAc(b1-4)GlcNAc
Procedure, shortened: as §1

[20] = target: Gal(b1-4)GlcNAc(b1-3)Gal(b1-4)GlcNAc(b1-2)Man(a1-3)[Gal(b1-4)GlcNAc(b1-3)Gal(b1-4)GlcNAc(b1-2)Man(a1-6)]Man(b1-4)GlcNAc(b1-4)GlcNAc
Procedure, shortened: as §1

[21] = target: Gal(b1-4)GlcNAc(b1-3)Gal(b1-4)GlcNAc(b1-2)Man(a1-3)[Gal(b1-4)GlcNAc(b1-3)Gal(b1-4)GlcNAc(b1-2)Man(a1-6)]Man(b1-4)GlcNAc(b1-4)[Fuc(a1-6)]GlcNAc
Procedure, shortened: as §1

[22] = target: Gal(b1-4)GlcNAc(b1-3)Gal(b1-4)GlcNAc(b1-2)[Gal(b1-4)GlcNAc(b1-3)Gal(b1-4)GlcNAc(b1-6)]Man(a1-6)[Gal(b1-4)GlcNAc(b1-3)Gal(b1-4)GlcNAc(b1-2)Man(a1-3)]Man(b1-4)GlcNAc(b1-4)[Fuc(a1-6)]GlcNAc
Procedure, shortened: as §1

[23] = target: Gal(b1-4)GlcNAc(b1-3)Gal(b1-4)GlcNAc(b1-3)GalNAc
Procedure, shortened: as §1

[24] = target: Gal(b1-4)GlcNAc(b1-6)[Gal(b1-3)]GalNAc
Procedure, shortened: as §1

Gal(b1-6)Gal = target: Gal(b1-6)Gal
Procedure, shortened: as §1

Gal3S(b1-4)GlcNAc = target: Gal3S(b1-4)GlcNAc
Procedure, shortened: as §1

[25] = target: Gal3S(b1-4)[Fuc(a1-3)]Glc
Procedure, shortened: as §1

GalNAc(a1-3)GalNAc = target: GalNAc(a1-3)GalNAc
Procedure, shortened: as §1

B1: GST-Gap1 (Streptococcus parasanguinis), A1C3L5 (protein)
chain: MFYFVPSWYNGQRQWYYDTPWWFRVKNRMTFDDSVNQVKMFLQGQEEIGLMILNYQPQLRYFLHKQNIFGIYYWSFFDDIQNITRSYTKIIHLKDLNWPEGCEFLYSPFAVVVRLKGEIFAIVNYAEDGNLHSVSFQKNGKVTKDYIFDDRGFLSSILYYDIDERPLYQDYLNINGVWQVREFLKKENDPTPILMINDFSDQTFSKKYYNGWEELIKERLAIFQNNHVENEDVFVLASDTQHNQLVSSIFKEHRKIYSFFGNRFNLENLGQDRISINDATFLVVDTEKNEELLRKTCENLVFKSIPIVRLSPFDSRLRLGHSQTVKEQIIYFHIDNIELDELYSVIAIILELMTLHLDIELRIVTFRQDFQLDLLKTWIIDFIKTNHFEDLLFKQISEGENEIEDEGEIELSRIAMECFTNENQIIKCLDTARLVIDLGIEPDLYTQIASISAGIPQINRVSSDYVIHQKNGLVISDISKLSSAIEFYFDGLFNWNEALIYAVRKMSDYTSGKILKQWKGMLKKK
glycan array binding signal (z-score) [1]: -0.291
glycan array binding signal (z-score) [2]: 0.111
glycan array binding signal (z-score) [3]: 0.383
glycan array binding signal (z-score) [4]: -0.608
glycan array binding signal (z-score) [5]: 1.32
glycan array binding signal (z-score) (Fuc(a1-2)Gal6S(b1-4)Glc): -0.647
glycan array binding signal (z-score) [6]: -0.485
glycan array binding signal (z-score) [7]: 0.152
glycan array binding signal (z-score) [8]: 0.024
glycan array binding signal (z-score) [9]: 0.035
glycan array binding signal (z-score) (Gal(b1-3)Gal(b1-4)GlcNAc): 0.416
glycan array binding signal (z-score) [10]: 13.5
glycan array binding signal (z-score) [11]: -0.654
glycan array binding signal (z-score) [12]: 2.25
glycan array binding signal (z-score) [13]: 3.43
glycan array binding signal (z-score) [14]: 0.494
glycan array binding signal (z-score) [15]: -0.334
glycan array binding signal (z-score) [16]: 0.3
glycan array binding signal (z-score) [17]: -0.046
glycan array binding signal (z-score) [18]: -0.809
glycan array binding signal (z-score) [19]: 0.833
glycan array binding signal (z-score) [20]: 4.81
glycan array binding signal (z-score) [21]: 1.2
glycan array binding signal (z-score) [22]: 2.87
glycan array binding signal (z-score) [23]: 2.15
glycan array binding signal (z-score) [24]: 0.095
glycan array binding signal (z-score) (Gal(b1-6)Gal): 0.538
glycan array binding signal (z-score) (Gal3S(b1-4)GlcNAc): 0.12
glycan array binding signal (z-score) [25]: -0.553
glycan array binding signal (z-score) (GalNAc(a1-3)GalNAc): -0.202
